# Experimental data as given in PubChem BioAssay (Tox21).
# Records with an inconclusive call do not appear. Entries that show only a call come without a potency. Activity calls are given as the source filed them. Calls come from the whole dose curve.
# Target: Thyrotropin receptor (Homo sapiens) (UniProt P16473)
# Test: qHTS assay to identify small molecule antagonists of the thyroid stimulating hormone receptor (TSHR) signaling pathway (AID 1259385); note: nearly all actives have a fitted effect of over 20% in size
# Settings: TSHR-HEK293 cAMP HTRF, TSH-stimulated antagonist mode; series mostly up to 92.4 µM
# In short: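 TSHR-HEK293 cells (800/well) plated 18 h, then compounds with Ro20-1724 and TSH at 1.5 ng/mL final, 30 min at room temperature. cAMP quantified by HTRF (cAMP-d2/anti-cAMP-cryptate, 1 h); 15 concentrations in triplicate.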
# Potency is the fitted concentration of half-maximal effect.
# Sequence of Thyrotropin receptor (Homo sapiens) (P16473 whole entry, looked up): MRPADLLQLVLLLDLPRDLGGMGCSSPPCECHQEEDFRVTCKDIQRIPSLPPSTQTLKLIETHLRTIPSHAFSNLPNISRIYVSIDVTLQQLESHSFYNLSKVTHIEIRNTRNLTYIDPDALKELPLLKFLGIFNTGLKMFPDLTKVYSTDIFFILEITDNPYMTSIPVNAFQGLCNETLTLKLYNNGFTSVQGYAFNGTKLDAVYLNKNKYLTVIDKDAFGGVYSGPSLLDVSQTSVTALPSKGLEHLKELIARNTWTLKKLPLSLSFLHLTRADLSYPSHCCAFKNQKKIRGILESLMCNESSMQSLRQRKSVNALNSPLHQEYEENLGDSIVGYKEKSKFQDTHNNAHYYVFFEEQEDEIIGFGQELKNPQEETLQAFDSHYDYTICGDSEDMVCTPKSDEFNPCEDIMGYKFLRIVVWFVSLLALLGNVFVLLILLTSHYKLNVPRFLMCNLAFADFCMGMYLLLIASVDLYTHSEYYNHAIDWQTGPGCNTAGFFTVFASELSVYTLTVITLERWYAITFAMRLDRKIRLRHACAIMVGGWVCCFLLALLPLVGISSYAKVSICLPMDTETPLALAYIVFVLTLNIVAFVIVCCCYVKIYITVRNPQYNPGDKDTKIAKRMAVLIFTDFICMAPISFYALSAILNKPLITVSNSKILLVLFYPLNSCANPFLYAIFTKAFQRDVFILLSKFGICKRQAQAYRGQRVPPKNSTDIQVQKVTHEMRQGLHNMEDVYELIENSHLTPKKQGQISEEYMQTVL
SMILES,"activity change, negative = inhibition",Potency
CCC[CH2][Sn]([CH2]CCC)([CH2]CCC)[O][Sn]([CH2]CCC)([CH2]CCC)[CH2]CCC,0.334% [at 8.39 µM] (inactive),
CSSC,,inactive
OCC(Br)CBr (stereo unspecified),,inactive
O=Cc1ccccc1,,inactive
CCC1COC(Cn2cncn2)(c2ccc(Cl)cc2Cl)O1 (stereo unspecified),,inactive
C#CC1(O)CCCCC1,,inactive
CCC[CH2][Sn]([CH2]CCC)([O]C(C)=O)[O]C(C)=O,,inactive
Clc1ccc(C2(Cn3cncn3)OCCO2)c(Cl)c1,,inactive
Nc1cc(Cl)ccc1Cl,,inactive
CCOP(=O)(OCC)Oc1cc(C)nc(C(C)C)n1,,inactive
CC1CN1 (stereo unspecified),,inactive
CCCCCCC[CH2][Sn]([Cl])([Cl])[CH2]CCCCCCC,,inactive
N#Cc1ccc(N(CC(N)=O)CC(F)(F)F)cc1C(F)(F)F,,inactive
O=C(N[C@@H]1N=C(c2ccccc2F)c2cccc3c2N(CC3)C1=O)c1cc2ccccc2[nH]1,,inactive
O=[N+]([O-])c1ccc(CCl)cc1,,inactive
C=CCOC(=O)c1ccccc1N,,inactive
COC(=O)c1ccccc1S(=O)(=O)NC(=O)Nc1nc(C)nc(OC)n1,,inactive
Cc1ccc([N+](=O)[O-])[c]2c1[O][Hg]2,,21.1 µM (active)
Cc1ccn2nc(S(=O)(=O)Nc3c(F)cccc3F)nc2n1,,inactive
S=C=NCCc1ccccc1,,inactive
Oc1cc(Cl)c(Cl)c(Cl)c1Cl,,inactive
CCC(C)Br (stereo unspecified),,inactive
C#CCC1=C(C)C(OC(=O)C2C(C=C(C)C)C2(C)C)CC1=O (stereo unspecified),,inactive
COCCC#N,,inactive
CCC[CH2][Sn]([CH2]CCC)([CH2]CCC)[CH2]CCC,,inactive
COP(=O)(OC)Oc1ccc([N+](=O)[O-])cc1,,inactive
